T cruzi growth-1: blocks T. cruzi growth in NIH3T3 culture. T. cruzi beta-gal in NIH3T3, GalScreen luminescence, 90 h. inhibition, % at 8.34 µM. 5.9% of 77,000 active. AID 624255;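 active means mean inhibition above about 93%, with at least 55% of replicates each passing it, limit read from the data, passing the limit was not always enough; inconclusive means only one of those two conditions holds; inactive means neither condition holds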
Pf Dd2 growth: inhibitors of Plasmodium falciparum Dd2 growth; activity change, % at 10 µM; 2.3% of 94,000 active; AID 1159554; P. falciparum Dd2 growth, SYBR Green, 72 h; stronger effect = lower value; in the data active means activity change below about -80%; inconclusive means no clear call, values can overlap the other calls
C diff growth: C. difficile growth inhibition | Clostridium difficile clinical isolate growth, OD600, 24 h; stronger effect = lower value | growth activity, negative = inhibition, % at 16 µg/mL (by protocol) | AID 1259249 | 0.25% of 86,000 active;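 active means mean growth activity at or below -80% and every replicate also at or below -80%; inconclusive means mean at or below -80% but some replicate above -80%; inactive means mean growth activity above -80%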;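 further: 0% = DMSO wells and -100% = levofloxacin 16 µg/mL wells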
T cruzi growth-2: blocks T. cruzi growth in NIH3T3 host cells. shares compounds with T cruzi growth-1. T. cruzi beta-gal in NIH3T3, GalScreen luminescence, 90 h. inhibition, % at 8.35 µM. 72% of 5,600 active. AID 651739;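 active means mean replicate inhibition above about 95% and at least 55% of replicates individually reaching it, limit read from the data; inconclusive means only one of the two criteria is met; inactive means neither criterion is met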
T cruzi growth-3: inhibitors of T. cruzi proliferation. inhibition, % at 2.09 µM. shares compounds with T cruzi growth-1. 21% of 5,600 active. T. cruzi beta-gal in NIH3T3, GalScreen luminescence, 90 h;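 active means mean inhibition above about 95%, with at least 55% of replicates also reaching it, limit read from the data; inconclusive means meets just one of the two conditions; inactive means meets neither condition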;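 further: plate controls were neutral control median for no effect and positive control median for full effect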
3T3 cytotox: NIH/3T3 (mouse) viability loss. NIH/3T3 viability, CellTiter-Glo ATP luminescence, 90 h. shares compounds with T cruzi growth-1. 14% of 5,600 active. cytotoxicity (signal decrease), % at 8.35 µM;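 active means mean signal decrease across replicates above about 35% based on untreated-well scatter, with enough replicates individually passing, limit read from the data; inconclusive means no rule stated though some were filed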;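 further: 0% = median of neutral control wells and 100% = median of positive control wells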
NIH3T3 tox 2: cytotoxicity in mouse NIH/3T3 fibroblasts; shares compounds with T cruzi growth-1; 56% of 5,600 active; inhibition, % at 24.9 µM; NIH/3T3 viability, CellTiter-Glo ATP luminescence, 90 h;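 active means mean loss of cell viability signal at or above a set limit, and enough replicates individually reaching it; inconclusive means meets only the mean limit or only the replicate share; inactive means meets neither condition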;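 further: 0% = median of neutral control wells and 100% = median of positive control wells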
The depositor's hits bear a star; ? = inconclusive; nt = no result shown; ! = not active in a repeat. Rows were chosen to be rich in hits. Some 6.8% of all compounds tested hit in one or more screens of this group.

SMILES | T cruzi growth-1 | Pf Dd2 growth | C diff growth | T cruzi growth-2 | T cruzi growth-3 | 3T3 cytotox | NIH3T3 tox 2
CC(=O)N(C)C[C@@H]1OCc2ccccc2-c2c(n(C)c3ccccc23)C(=O)N([C@@H](C)CO)C[C@H]1C | -36.1 | 39.8 | nt | nt | nt | nt | nt
C[C@H](CO)N1C[C@H](C)[C@@H](CN(C)C)Oc2cc(-c3ccncc3)ccc2S1(=O)=O | 105.8* | -2.5 | -1.9 | 89.3 | 24.1 | 13.1 | ?
COc1ccc(CN(C)C[C@H]2Oc3ccc(NS(=O)(=O)c4c(C)noc4C)cc3C(=O)N([C@@H](C)CO)C[C@@H]2C)cc1 | 5.2 | 29.7 | 2.6 | nt | nt | nt | nt
CC=Cc1ccc2n(c1=O)C[C@@H]1[C@@H](CO)[C@H](C(=O)NCC3CC3)N(Cc3ccncc3)[C@H]21 (mixture of isomers) | -17.7 | 11.3 | -1.4 | nt | nt | nt | nt
Cc1noc(C)c1S(=O)(=O)Nc1ccc2c(c1)C(=O)N([C@@H](C)CO)C[C@@H](C)[C@H](CN(C)C(=O)C1CCCCC1)OCCCC[C@@H](C)O2 | 92.9 | 1.1 | -2.4 | nt | nt | nt | nt
C[C@@H]1CN([C@@H](C)CO)C(=O)c2cc(-c3ccc(C#N)cc3)cnc2O[C@H]1CN(C)C(=O)Nc1ccc(C(F)(F)F)cc1 | nt | 8.8 | -0.5 | nt | nt | nt | nt
O=C(C[C@H]1CC[C@@H](NC(=O)Nc2cccc(F)c2)[C@H](CO)O1)NCC1CCCCC1 | nt | -1.1 | 0.8 | nt | nt | nt | nt
C[C@@H]1CN([C@H](C)CO)S(=O)(=O)c2ccc(C3=CCCC3)cc2O[C@@H]1CN(C)Cc1cccnc1 | 74.0 | -16.8 | 2.0 | nt | nt | nt | nt
Cc1ccccc1-c1ccc([C@H]2[C@H](CO)N3CCCCN(S(=O)(=O)c4ccc(F)cc4)C[C@@H]23)cc1 | 111.9* | -12.0 | 47.3 | 99.7* | 109.6* | ? | 103.8*
CCCNC(=O)N(C)C[C@H]1Oc2cc(C#CCN(C)C)ccc2S(=O)(=O)N([C@H](C)CO)C[C@@H]1C | 67.1 | -6.3 | -7.9 | nt | nt | nt | nt
CC(=O)N(C)C[C@H]1Oc2cc(C#Cc3cccc(F)c3)ccc2S(=O)(=O)N([C@@H](C)CO)C[C@@H]1C | 73.4 | -18.1 | 13.8 | nt | nt | nt | nt
CO[C@H]1CN(C)C(=O)c2ccc(NC(=O)Nc3ccc(C(F)(F)F)cc3)cc2OC[C@@H](C)NC[C@H]1C | -2.3 | -28.1 | nt | nt | nt | nt | nt
Cc1ccc(S(=O)(=O)Nc2cccc3c2O[C@H](CN(C)S(=O)(=O)c2ccccc2)[C@@H](C)CN([C@@H](C)CO)C3=O)cc1 | 12.2 | 2.0 | 1.0 | nt | nt | nt | nt
C[C@@H]1CN([C@@H](C)CO)C(=O)c2cc(NC(=O)Nc3ccc(F)cc3)ccc2O[C@@H](C)CCCCO[C@@H]1CN(C)Cc1ccc(C(F)(F)F)cc1 | 101.4* | -76.4 | nt | 104.6* | 114.0* | 21.2 | 2.9
O=C([C@H]1[C@H](CO)[C@H]2Cn3c(cccc3=O)[C@H]2N1Cc1ccccc1Cl)N1CCCCC1 | -28.4 | nt | 8.9 | nt | nt | nt | nt
C[C@@H]1CN([C@@H](C)CO)C(=O)c2cccc(NC(=O)NC3CCCCC3)c2O[C@@H]1CN(C)Cc1ccc(Oc2ccccc2)cc1 | 73.6 | -65.2 | 16.6 | nt | nt | nt | nt
COC(=O)[C@H]1[C@H](CO)[C@H]2Cn3c(ccc(-c4ccccc4OC)c3=O)[C@H]2N1CC1CCOCC1 | 5.1 | 4.6 | 0.9 | nt | nt | nt | nt
C[C@H]1CN([C@@H](C)CO)C(=O)c2cc(C#Cc3ccccn3)cnc2O[C@H]1CN(C)Cc1ccncc1 | 44.0 | 10.9 | -1.2 | nt | nt | nt | nt
C[C@@H]1CCCCO[C@H](CN(C)S(=O)(=O)c2ccccc2)[C@@H](C)CN([C@H](C)CO)C(=O)c2cc(NC(=O)Nc3ccc(C(F)(F)F)cc3)ccc2O1 | 114.6* | -75.1 | 2.5 | ? | -28.1 | 13.2 | 2.2
CO[C@H]1CN(C)C(=O)c2cc(NC(=O)NC3CCCC3)ccc2OC[C@H](C)N(CC2CC2)C[C@H]1C | nt | 5.9 | 9.1 | nt | nt | nt | nt
Cc1noc(C)c1NC(=O)N[C@H]1C=C[C@@H](CC(=O)NCCCN(C)C)O[C@@H]1CO | 4.7 | 8.9 | -1.7 | nt | nt | nt | nt
COCC(=O)N1CC[C@@H]2[C@H]1c1cc(-c3ccc(C#N)cc3)ccc1N[C@@H]2CO | 113.7* | -63.2 | -2.3 | 99.5* | 41.3 | 5.1 | 11.1
C[C@@H]1CN([C@H](C)CO)C(=O)Cc2cc(NS(=O)(=O)c3cccs3)ccc2O[C@H]1CN(C)Cc1ccc(C(F)(F)F)cc1 | 61.4 | -1.6 | 69.2 | nt | nt | nt | nt
O=C(Nc1ccccc1F)N1CCCCN2[C@@H](CO)[C@H](c3ccc(C#Cc4cccnc4)cc3)[C@@H]2C1 | 122.3* | -77.2 | -4.7 | 106.2* | 38.7 | 24.3 | 38.4*
C[C@H](CO)N1C[C@H](C)[C@@H](CN(C)C(=O)Nc2ccc(C(F)(F)F)cc2)OCCCC[C@H](C)Oc2ccc(NS(=O)(=O)c3ccc(Cl)cc3)cc2C1=O | 91.9 | -74.9 | -3.8 | nt | nt | nt | nt
SMILES | T cruzi growth-1 | Pf Dd2 growth | C diff growth | T cruzi growth-2 | T cruzi growth-3 | 3T3 cytotox | NIH3T3 tox 2
C[C@H](CO)N1C[C@H](C)[C@@H](CN(C)Cc2ccc(C(=O)Nc3ccccc3N)cc2)Oc2c(NS(=O)(=O)c3ccc(F)cc3)cccc2C1=O | nt | -44.5 | 4.3 | nt | nt | nt | nt
C[C@H](CO)N1C[C@H](C)[C@@H](CN(C)S(=O)(=O)c2cn(C)cn2)OCc2ccccc2-c2c(n(C)c3ccccc23)C1=O | 106.5* | -19.8 | 3.3 | 97.1* | 3.7 | 27.3 | 99.2*
CCCN(C)C[C@H]1Oc2cc(C#Cc3cccc(F)c3)ccc2S(=O)(=O)N([C@@H](C)CO)C[C@H]1C | 108.3* | nt | 1.5 | 102.0* | 46.5 | 29.5 | 103.2*
COc1cccc(-c2ccc3c(c2)[C@H]2[C@H](CCN2S(=O)(=O)c2cn(C)cn2)[C@@H](CO)N3)c1 | 65.3 | -19.6 | 3.3 | nt | nt | nt | nt
Cc1noc(C)c1NC(=O)Nc1ccc2c(c1)C(=O)N([C@@H](C)CO)C[C@H](C)[C@@H](CN(C)S(C)(=O)=O)O2 | 88.2 | -14.6 | nt | nt | nt | nt | nt
CCCNC(=O)[C@@H]1[C@@H](CO)[C@@H]2Cn3c(ccc(-c4cccc(F)c4)c3=O)[C@H]1N2C(=O)c1ccccn1 | 103.1* | 11.6 | -3.6 | ? | 26.8 | -19.5 | -1.3
C[C@@H]1CN([C@@H](C)CO)C(=O)Cc2cc(NC(=O)NC3CCCCC3)ccc2O[C@H]1CN(C)Cc1ccc(Oc2ccccc2)cc1 | 85.6 | -29.8 | 34.3 | nt | nt | nt | nt
CN(C)C(=O)c1cccc(-c2ccc3c(c2)[C@@H]2[C@@H](CCN2C(=O)c2ccccc2F)[C@H](CO)N3)c1 | 101.3* | -30.7 | 3.2 | 100.7* | 63.9 | 14.6 | -18.5
C[C@H](CO)N1C[C@H](C)[C@@H](CN(C)C(=O)C2CCCCC2)Oc2ncc(C#Cc3ccccc3F)cc2C1=O | nt | -50.4 | 1.7 | nt | nt | nt | nt
C[C@@H]1CN([C@H](C)CO)C(=O)c2cccc(NC(=O)CCCCCC(=O)Nc3ccccc3N)c2O[C@H]1CN(C)Cc1ccc(-c2ccccc2)cc1 | ? | -91.5* | -2.3 | 84.2 | -13.7 | -3.0 | -6.9
COC(=O)[C@H]1[C@H](CO)[C@H]2Cn3c(ccc(-c4cccc(OC)c4)c3=O)[C@H]2N1CC1CC1 | 74.7 | 0.0 | 12.5 | nt | nt | nt | nt
N#Cc1ccc(-c2ccc([C@H]3[C@@H](CO)N4CCCCN(C(=O)Nc5ccc(F)cc5)C[C@H]34)cc2)cc1 | 97.8* | -48.8 | 29.4 | 105.3* | 105.0* | 32.2 | 104.3*

From PubChem
